The results in this text go back to PubChem BioAssay (NCATS).

Inconclusive results are not listed. The source made the active and inactive calls. The call rests on the fitted dose curve; in most records, active means well fitted cell-killing curve with a large enough effect; inconclusive means small, poorly fitted or top-dose-only effect, or effect the other way; inactive means no such curve, though single readings can be large or run the other way.
Potency means the concentration at half of the fitted maximal effect.

The nature of the assay: Quantitative High-Throughput drug screen in 47 multiple myeloma cell lines against the NCATS MIPE library collection: PE2_PLB cell viability assay (AID 1919869). Further: nearly all actives have a fitted effect of over 35% in size. The following applies: PE2_PLB myeloma cells viability, ATP luminescence, 48 h; series mostly up to 45.8 µM. The source says:
PI: Beverly A. Mock Ph.D.
Laboratory of Cancer Biology and Genetics,
Center for Cancer Research, National Cancer Institute,
National Institute of Health, Bethesda, Maryland
Drug resistance and disease progression are common in multiple myeloma (MM) patients, underscoring the need for new therapeutic combinations. […] We hypothesized that effective combinations would reduce MYC expression and enhance p16 activity. […] These preclinical data identify potentially useful drug combinations for evaluation in drug-resistant MM and reveal potential mechanisms of combined drug sensitivity.
Described herein is the primary MIPE qHTS used to cherrypick compounds. Validated compounds were then further tested for potential synergistic activiy.
[1] Peat TJ, Gaikwad SM, Dubois W, Gyabaah-Kessie N, Zhang S, Gorjifard S, Phyo Z, Andres M, Hughitt VK, Simpson RM, Miller MA, Girvin AT, Taylor A, Williams D, D'Antonio N, Zhang Y, Rajagopalan A, Flietner E, Wilson K, Zhang X, Shinn P, Klumpp-Thomas C, McKnight C, Itkin Z, Chen L, Kazandijian D, Zhang J, Michalowski AM, Simmons JK, Keats J, Thomas CJ, Mock BA. Drug combinations identified by high-throughput screening promote cell cycle transition and upregulate Smad pathways in myeloma. Cancer Lett. 2023 Aug 1;568:216284. doi: 10.1016/j.canlet.2023.216284. Epub 2023 Jun 24. PMID: 37356470; PMCID: PMC10408729.
SEQUENCE No. (e.g., 1, 2, 3, etc.); […] (e.g., Cells, Incubation, Reagent, etc.); VALUE and DESCRIPTION.
1; Cells; 5 uL; white, solid bottom 1536-well Greiner assay plate.
2; Compounds; 23 nL; Kalypsis pin tool (Wako USA) equipped with a 1536-well pin head to transfer to the assay plates.
3; Incubation; 48 hours; 37C incubation.
4; Reagent;5uL; CellTiter Glo (Promega).
5; Detector; 425V; Luminescence; Viewlux PerkinElmer.
NOTES (numbers refer to Sequence numbers above)
1. The cell-based screening methods employed in this study were like those previously published. Briefly, the corresponding myeloma cell lines were screened in 1,536-well plates with 500 cells, 5-uL per well for inhibition of cell viability (assessed by measuring ATP levels with CellTiterGlo).
2. NCATS MIPE 4.0 library of approved and investigational drugs were added using the Kalypsis pin tool. Wells treated with DMSO only for 100% viability and media only for 0% viability were used as controls.
3. The assay plates were covered and incubated for 48 hours in a 37C, 5% CO2 incubator with controlled humidity.
4. After 48 hours, CellTilter-GloTM luminescent substrate mix (Promega) reagent was added to the assay plate and plates we incubated for 5 min at room temperature.
5. Signal was measured as median relative luminescence units on a ViewLux (PerkinElmer) multiplate reader.
[1] Heske CM, Davis MI, Baumgart JT, Wilson K, Gormally MV, Chen L, Zhang X, Ceribelli M, Duveau DY, Guha R, Ferrer M, Arnaldez FI, Ji J, Tran HL, Zhang Y, Mendoza A, Helman LJ, Thomas CJ. Matrix Screen Identifies Synergistic Combination of PARP Inhibitors and Nicotinamide Phosphoribosyltransferase (NAMPT) Inhibitors in Ewing Sarcoma. Clin Cancer Res. 2017 Dec 1;23(23):7301-7311. doi: 10.1158/1078-0432.CCR-17-1121. Epub 2017 Sep 12. PMID: 28899971; PMCID: PMC6636827.
Consider `CCCCn1c(=O)n(Cc2ccccc2F)c(=O)c2[nH]c(Cc3ccc(NC(C)=O)cc3)nc21`, for which the Potency result was “inactive”.

Consider `Cc1ccc(NC(=O)c2cccc(N(C)C)c2)cc1NC(=O)c1ccc(O)cc1`, for which the Potency is 18.7 µM (active).

For the molecule `CC(C)(F)C[C@H](N[C@@H](c1ccc(-c2ccc(S(C)(=O)=O)cc2)cc1)C(F)(F)F)C(=O)NC1(C#N)CC1`, the Potency was 6.62 µM (active).

On to `CC(NCCc1ccc(O)cc1)C(O)c1ccc(O)cc1` (stereo not given), for which the Potency result was “inactive”.

For the molecule `O=C(O)C1=CO[C@@H](O[C@@H]2O[C@H](CO)[C@H](O)[C@H](O)[C@H]2O)[C@@H]2C(CO)=CC[C@H]12`, the Potency result is “inactive”.

In the case of `O=C(O)CCNc1cc(N2CCc3ccccc3CC2)nc(-c2ccccn2)n1`, the Potency result was “inactive”.

On to `CC(C)n1c(C=C[C@H](O)C[C@H](O)CC(=O)O)c(-c2ccc(F)cc2)c2ccccc21`, for which the Potency was 14.8 µM (active).

Regarding `O=C(CCCN1CCN(c2ccc(F)cc2)CC1)NC1c2ccccc2CSc2ccccc21` (stereo not given), the Potency was 13.2 µM (active).

Turning to `COC(=O)[C@H](c1ccccc1Cl)N1CCc2sccc2C1`, the Potency entry was “inactive”.

Consider `CN[C@@H]1CN(c2ccc3c(=O)c(C(=O)O)cn(-c4nccs4)c3n2)C[C@@H]1OC`, for which the Potency is 1.82 µM (active).

Turning to `N=C1SC(=Cc2ccc(-c3ccc4c(c3)C(=O)NC4=O)o2)C(=O)N1c1ccc(Br)cc1`, the Potency is 2.09 µM (active).

`Cc1nc(NC(=O)N2CCC[C@@H]2C(N)=O)sc1-c1csc(C(C)(C)C)n1`: the Potency is 5.9 µM (active).

As to `O=C(Nc1cccc2c(=O)cc(-c3nn[nH]n3)oc12)c1ccc(OCCCCc2ccccc2)cc1`, the Potency is 26.4 µM (active).

Take `CCC(=O)N1CCN(c2ccc(-n3c(=O)ccc4cnc5ccc(-c6cnc7ccccc7c6)cc5c43)cc2C(F)(F)F)CC1`: the Potency is 0.0093 µM (active).

In the case of `NC(=O)c1noc([C@H](CCCC2CCCCC2)CC(=O)NO)n1`, the Potency is 18.7 µM (active).

Consider `C[C@@H]1CC=CC=CC=CC=C[C@@H](O[C@@H]2O[C@H](C)[C@@H](O)[C@H](N)[C@H]2O)C[C@@H]2O[C@](O)(C[C@@H](O)C[C@@H]3O[C@@H]3C=CC(=O)O1)C[C@H](O)[C@@H]2C(=O)O`, for which the Potency is 9.35 µM (active).

`CN(C)CCOc1cc(-c2cn[nH]c2)ccc1NC(=O)C1COc2ccccc2O1` (stereo not given): the Potency is 16.6 µM (active).

As for `COc1c(C)c2c(c(O)c1CC=C(C)CCC(=O)OCCN1CCOCC1)C(=O)OC2`, the Potency is 4.18 µM (active).

Turning to `N#CC(c1ccc(Cl)cc1)c1c(Cl)cc(-n2ncc(=O)[nH]c2=O)cc1Cl` (stereo not given), the Potency is 18.7 µM (active).

On to `NC(N)=Nc1nc(CSCCC(N)=NS(N)(=O)=O)cs1`, for which the Potency is 20.9 µM (active).

Turning to `CN1CCN(c2ncc(-c3cc(Cl)cc(Cl)c3Cl)c(N)n2)CC1`, the Potency is 10.5 µM (active).

For the molecule `CC=C1C2C=C(C)CC1(N)c1ccc(=O)[nH]c1C2` (stereo not given), the Potency entry was “inactive”.

Take `CC[C@@H]([C@H](C)O)n1ncn(-c2ccc(N3CCN(c4ccc(OCC5CO[C@@](Cn6cncn6)(c6ccc(F)cc6F)C5)cc4)CC3)cc2)c1=O` (stereo not given in full): the Potency is 10.5 µM (active).

For the molecule `Cc1ccc2c(c1)c1c(n2CCc2ccc(C)nc2)CCN(C)C1`, the Potency entry is “inactive”.

On to `OC[C@H]1O[C@@H](OCCc2ccc(O)cc2)[C@H](O)[C@@H](O)[C@H]1O`, for which the Potency entry is “inactive”.

Turning to `CO[C@H]1C=CO[C@@]2(C)Oc3c(C)c(O)c4c(O)c(c(C=NN5CCN(C)CC5)c(O)c4c3C2=O)NC(=O)C(C)=CC=C[C@H](C)[C@H](O)[C@@H](C)[C@@H](O)[C@@H](C)[C@H](OC(C)=O)[C@H]1C`, the Potency entry was “inactive”.

With `CCCCC(F)(F)[C@@]1(O)CC[C@H]2[C@H](CC(=O)[C@@H]2CCCCCCC(=O)O)O1`, the Potency result was “inactive”.

As for `CNC(=O)c1cc(Oc2ccc(NC(=O)Nc3ccc(Cl)c(C(F)(F)F)c3)c(F)c2)ccn1`, the Potency was 3.32 µM (active).

As to `CCOC(=O)N1CCN([N+]([O-])=NOc2cc(ON=[N+]([O-])N3CCN(C(=O)OCC)CC3)c([N+](=O)[O-])cc2[N+](=O)[O-])CC1`, the Potency is 2.96 µM (active).

In the case of `O=C(O)Cc1cccc(OCCCN(Cc2cccc(C(F)(F)F)c2Cl)CC(c2ccccc2)c2ccccc2)c1`, the Potency was 16.6 µM (active).

Regarding `OC(c1cc(C(F)(F)F)nc2c(C(F)(F)F)cccc12)C1CCCCN1` (stereo not given), the Potency is 23.5 µM (active).

In the case of `Cc1ccccc1C(C(=O)NC1CCCCC1)N(C(=O)CNc1ccc(C#N)cc1)c1cccc(F)c1` (stereo not given), the Potency result is “inactive”.

For the molecule `CCN1CCN(c2ccc(Nc3cc(N(C)C(=O)Nc4c(Cl)c(OC)cc(OC)c4Cl)ncn3)cc2)CC1`, the Potency result was “inactive”.

As for `CN(C)c1ccccc1CN1CCCN(Cc2ccccc2N(C)C)C1c1ccncc1`, the Potency was 18.7 µM (active).

With `Cn1cnc(-c2cc3nccc(Oc4ccc(NC(=S)NC(=O)Cc5ccccc5)cc4F)c3s2)c1`, the Potency is 13.2 µM (active).

Take `CCN1C[C@H](C)n2c(c(O)c3c(=O)n(Cc4ccc(F)c(Cl)c4)nc(C(=O)NC)c32)C1=O`: the Potency result is “inactive”.

As to `O=C1C(c2c(O)[nH]c3ccccc23)=Nc2ccccc21`, the Potency is 1.66 µM (active).

Regarding `CC(C)=CCCC(C)=CCCC(C)=CCCC(C)=CCCC(C)=CCCC(C)=CCCC(C)=CCCC(C)=CCCC(C)=CCO`, the Potency result was “inactive”.

In the case of `CCC(c1ccc(O)cc1)C(CC)c1ccc(O)cc1` (stereo not given), the Potency result was “inactive”.

On to `CON(C)C(=O)N1N=C(c2cc(F)ccc2F)S[C@]1(CCCN)c1ccccc1`, for which the Potency entry was “inactive”.
